The sample as a whole holds a higher share of hits than the screen did.
HT1080 IDH1KD tx – HT-1080 IDH1 knockdown cell toxicity (counter line) | hit rate 2% among 360,000 | Potency, µM (highest dose often 46.1 µM), without a hit: at the highest dose activity, negative = toxicity, actives largely listed as cytotoxic | HT-1080 IDH1 knockdown viability, ATP luminescence, 48 h;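 further: potency means the concentration at half of the fitted maximal effect; 0% = DMSO wells and -100% = cell-free medium wells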
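Cytotoxicity counter-line: IDH1KD HT-1080, 48 h, CellTiter-Glo. Curves classed by r2, magnitude and activity.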
DT40 TDP1 no CPT – qHTS for Inhibitors of human tyrosyl-DNA phosphodiesterase 1 (TDP1): qHTS in cells in absence of CPT | DT40 Tdp1-/- hTDP1 cells, no CPT, ATP luminescence, 48 h | Potency, µM (doses to about 46.2 µM), inactives show top-dose activity change, negative = growth inhibition, hits mostly inhibitors | hit rate 15% among 420,000 | AID 686978, 2013; further: potency means the concentration at half of the fitted maximal effect; nearly all actives have a fitted effect of over 55% in size
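Growth kinetics read by CellTiter-Glo luminescence after ≥48 hr at 37 °C. Cells: DT40 Tdp1-/- stably carrying human TDP1, 400 per well, compound exposure in the absence of CPT (DMSO vehicle).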
HT1080-NT tox – kills 2HG-producing HT-1080-NT fibrosarcoma cells. HT-1080-NT fibrosarcoma viability, CellTiter-Glo ATP luminescence, 48 h. Potency, µM (series often up to 46.1 µM), for the others: at the top dose activity, negative = less viability, actives largely listed as cytotoxic. hit rate 1.6% among 360,000. AID 686970;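 further: NT is the 2HG producing partner of a matched IDH1 knockdown line; potency means the concentration at half of the fitted maximal effect; 0% = DMSO-treated cells and -100% = media-only wells without cells; nearly all actives have a fitted effect of over 55% in size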
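750 cells/well, RPMI + 5% FBS; 2 h settle, compound pin-transfer, 48 h at 37 degrees C. CellTiter-Glo 10 min RT, luminescence. Normalized to DMSO and media-only wells.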
ALOX12 inh – blocks human arachidonate 12S-lipoxygenase; purified 12hLO, xylenol orange hydroperoxide absorbance; Potency, µM (series often up to 108 µM), for inactives: at the top dose activity change, negative = inhibition, most hits filed as inhibitors; hit rate 1.1% among 580,000; AID 1671190; further: potency means the concentration at half of the fitted maximal effect
Target sequence (P18054 whole entry, looked up): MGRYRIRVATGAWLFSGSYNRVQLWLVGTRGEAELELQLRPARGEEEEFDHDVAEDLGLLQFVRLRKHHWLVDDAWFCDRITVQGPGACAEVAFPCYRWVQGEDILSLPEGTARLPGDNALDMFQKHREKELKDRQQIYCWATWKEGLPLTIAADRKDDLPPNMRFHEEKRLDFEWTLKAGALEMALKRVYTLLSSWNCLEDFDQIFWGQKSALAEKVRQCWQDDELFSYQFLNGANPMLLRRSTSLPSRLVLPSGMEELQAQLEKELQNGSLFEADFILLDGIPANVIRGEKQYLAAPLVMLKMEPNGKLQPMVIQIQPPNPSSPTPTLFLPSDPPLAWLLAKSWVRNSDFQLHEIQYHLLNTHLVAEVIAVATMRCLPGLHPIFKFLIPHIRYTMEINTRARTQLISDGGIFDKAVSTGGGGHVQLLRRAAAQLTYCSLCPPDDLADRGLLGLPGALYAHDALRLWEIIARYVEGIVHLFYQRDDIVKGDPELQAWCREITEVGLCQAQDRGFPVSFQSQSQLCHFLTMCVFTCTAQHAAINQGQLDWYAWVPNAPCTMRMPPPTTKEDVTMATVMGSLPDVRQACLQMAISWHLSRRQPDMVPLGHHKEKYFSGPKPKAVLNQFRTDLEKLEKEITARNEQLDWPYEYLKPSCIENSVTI
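Purified human 12hLO (150 nM final) in 25 mM Hepes, 0.01% Triton X-100, pH 7.0 was preincubated 15 min at room temperature with compound. Then 40 uM arachidonic acid was added, 30 min. Hydroperoxide was read by Fe-XO absorbance ratio 573/405 nm.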
IL1B secr inh – inhibitors of inflammasome signaling (IL-1 beta secretion). hit rate 4.7% among 360,000. activity change, % at 57.5 µM. THP-1 LPS/ATP IL-1B secretion, AlphaLISA, 16 h; hits give low values; in the data active means activity change below about -50%; inconclusive means mostly about -30% to -49%
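Secreted IL-1B measured by AlphaLISA bead assay after 16 h compound exposure of THP-1 cells; compounds (final up to 57.5 uM) added 1 h before LPS (250 ng/mL) and ATP (1.25 mM) stimulation; lower signal means less secretion.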
TDP1 cell CPT – growth inhibition of DT40 Tdp1-/-;hTDP1 cells with camptothecin (screen for TDP1 inhibitors) | Potency, µM (highest dose often 46.2 µM), inactives show top-dose activity change, negative = growth inhibition, usual class: inhibitors | hit rate 12% among 420,000 | chicken DT40 Tdp1-/-;hTDP1 cells + 20 nM CPT, ATP luminescence, 48 h; further: potency means the concentration at half of the fitted maximal effect; nearly all actives have a fitted effect of over 55% in size
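Chicken DT40 Tdp1-/- cells stably complemented with human TDP1 were seeded at 400 cells/well in medium containing 20 nM camptothecin, exposed to pin-transferred compounds, and grown at 37 °C for at least 48 hr. Viability was read as ATP luminescence.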
Starred values were filed as active, the others as inactive. Unless noted, the call rests on the fitted dose curve; in most records, active means well fitted curve in the direction sought with a large enough effect; inconclusive means small, poorly fitted or top-dose-only effect, or another doubt; inactive means no such curve, though single readings can be large; an effect the other way counts as inactive or inconclusive. Unless noted, on the % scale 0 is the no-effect control and ±100 the full control effect.

`CCC1CCCCN1S(=O)(=O)c1ccc(NC(=O)c2nc(S(C)(=O)=O)ncc2Cl)cc1` (centres undefined) gave HT1080 IDH1KD tx 3.3µM*, DT40 TDP1 no CPT 2.6µM*, HT1080-NT tox 4.6µM*, ALOX12 inh inconclusive, IL1B secr inh -101* and TDP1 cell CPT 1.5µM*.
Screening Cc1ccc(CN2CCC[C@]3(N[C@H](c4ccc(C(F)(F)F)cc4)[C@@H]4C(=O)N(Cc5ccccc5)C(=O)[C@@H]43)C2=O)cc1 returned HT1080 IDH1KD tx -23%, DT40 TDP1 no CPT 21µM*, HT1080-NT tox -13%, ALOX12 inh 8.9µM*, IL1B secr inh -14 and TDP1 cell CPT 21µM*.
`CCOC(=O)C1=CCC2c3c(c4ccccc4n3C)C(=O)C1N2C(=O)OC(C)(C)C` (centres undefined) gave HT1080 IDH1KD tx -2%, DT40 TDP1 no CPT inconclusive, HT1080-NT tox -14%, ALOX12 inh -7%, IL1B secr inh -25 and TDP1 cell CPT inconclusive.
Screening O=C(N/N=C/c1ccc(Br)cc1)c1ccccc1-n1cccc1 returned HT1080 IDH1KD tx 11µM*, DT40 TDP1 no CPT 16µM*, HT1080-NT tox inconclusive, ALOX12 inh -18%, IL1B secr inh 32 and TDP1 cell CPT inconclusive.
Screening CCn1ccnc1CN1CCCC(C(=O)c2ccc3cc(OC)ccc3c2)C1 (centres undefined) returned HT1080 IDH1KD tx inconclusive, DT40 TDP1 no CPT 4.6µM*, HT1080-NT tox inconclusive, ALOX12 inh 3%, IL1B secr inh -96* and TDP1 cell CPT 2.9µM*.
COc1ccccc1Nc1nc(-c2cccc([N+](=O)[O-])c2)cs1 was read as HT1080 IDH1KD tx -13%, DT40 TDP1 no CPT inconclusive, HT1080-NT tox 1%, ALOX12 inh -13%, IL1B secr inh -25 and TDP1 cell CPT inconclusive.
CN1CCN(c2ncc3nc(-c4ccccc4)c(=O)n(Cc4ccc(F)cc4)c3n2)CC1 was read as DT40 TDP1 no CPT -30%, ALOX12 inh 35µM* and TDP1 cell CPT -12%.
O=C(c1ccc(S(=O)(=O)Nc2ccc(F)cc2)cc1)N1CCN(c2ccccn2)CC1 was read as HT1080 IDH1KD tx -23%, DT40 TDP1 no CPT 18µM*, HT1080-NT tox -8%, ALOX12 inh -13%, IL1B secr inh -54* and TDP1 cell CPT inconclusive.
Screening COc1cccc(CNC23CC4CC(CC(C4)C2)C3)c1OCc1ccccc1 returned HT1080 IDH1KD tx -12%, DT40 TDP1 no CPT 10µM*, HT1080-NT tox -25%, ALOX12 inh -25%, IL1B secr inh -97* and TDP1 cell CPT 9.2µM*.
Screening O=C(COc1ccccc1F)NCC(c1ccc(F)cc1)N1CCOCC1 (centres undefined) returned HT1080 IDH1KD tx 3%, DT40 TDP1 no CPT -22%, HT1080-NT tox 3%, ALOX12 inh -1%, IL1B secr inh 0 and TDP1 cell CPT -19%.
For O=C(Nc1ncc([N+](=O)[O-])s1)c1cccc([N+](=O)[O-])c1 the results were HT1080 IDH1KD tx -2%, DT40 TDP1 no CPT 21µM*, HT1080-NT tox -2%, ALOX12 inh 0%, IL1B secr inh 0 and TDP1 cell CPT 9.2µM*.
CNS(=O)(=O)c1ccc(NC(=O)c2ccoc2C)cc1 was read as HT1080 IDH1KD tx 0%, DT40 TDP1 no CPT -26%, HT1080-NT tox 1%, ALOX12 inh -4%, IL1B secr inh -8 and TDP1 cell CPT -2%.
